# “And” between values parts separate entries of the source, which are not always exact repeats. Equal values may be shown once. Values without a mark were called inactive. For part of these data: Entries with a potency or affinity are not part of this list. The source made the active and inactive calls. Unless noted, the rule behind the calls is not given here.
# Legend:
# [1] = antimalarial activity against Dd2 strain (AID 2302;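 active = growth inhibition above 50% at the single 2 µM test dose, taken to imply half-maximal potency below 2 µM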;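 note: 0% = DMSO untreated growth and 100% = chloroquine plus artemisinin killed control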); details: P. falciparum Dd2 in RBCs, LDH growth readout, 72 h; at 2 µM; active compounds read high
# [2] = HepG2 cytotoxicity, primary screen, cytotoxicity control for P. falciparum antimalarial project, cell-based, ATP luminescence (AID 2303;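 active = inhibition above 50%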;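 note: 0% = DMSO wells and 100% = digitonin-killed cells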); details: HepG2 viability, 24-48 h, at 10 µM, active compounds read high
# [3] = biological target: L-lactate dehydrogenase (Plasmodium falciparum (isolate CDC / Honduras)) (UniProt Q27743); experiment: PfLDH activity inhibition – cell lysate, 3D7 strain, counter-screen for P. falciparum growth inhibition project (AID 2304);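 note: 0% = vehicle and 100% = reference inhibitor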; details: P. falciparum 3D7 crude extract, LDH APAD/NBT absorbance; at 2 µM; active compounds read high
# Chain of L-lactate dehydrogenase (Plasmodium falciparum (isolate CDC / Honduras)) (Q27743 whole entry, looked up): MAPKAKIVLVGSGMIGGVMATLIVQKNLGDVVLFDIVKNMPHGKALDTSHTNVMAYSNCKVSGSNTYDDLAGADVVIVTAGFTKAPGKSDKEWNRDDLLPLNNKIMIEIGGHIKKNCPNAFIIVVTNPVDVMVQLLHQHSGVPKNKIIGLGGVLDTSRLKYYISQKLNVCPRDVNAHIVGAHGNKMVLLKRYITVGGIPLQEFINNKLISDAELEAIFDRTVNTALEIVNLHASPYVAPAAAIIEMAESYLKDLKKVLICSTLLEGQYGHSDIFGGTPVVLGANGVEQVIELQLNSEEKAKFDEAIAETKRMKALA
# [4] = inhibition of 3D7 malaria parasite growth – strain 3D7 (AID 2306);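 note: 0% = DMSO wells and 100% = chloroquine plus artemisinin control wells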; details: P. falciparum 3D7 erythrocytic growth, LDH absorbance, 72 h; at 2 µM; active compounds read high
# [5] = biological target: Calcium-dependent protein kinase 1 (Plasmodium falciparum (isolate 3D7)) (UniProt P62344); experiment: PfCDPK1 kinase inhibitors, biochemical, TCAMS library (AID 1159585; cut-off not given, nearly all actives have IC50 up to about 0.98 µM;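 note: inhibitors leave more ATP so luminescence rises with inhibition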); details: recombinant PfCDPK1, Kinase-Glo ATP depletion luminescence
# Chain of Calcium-dependent protein kinase 1 (Plasmodium falciparum (isolate 3D7)) (P62344 whole entry, looked up): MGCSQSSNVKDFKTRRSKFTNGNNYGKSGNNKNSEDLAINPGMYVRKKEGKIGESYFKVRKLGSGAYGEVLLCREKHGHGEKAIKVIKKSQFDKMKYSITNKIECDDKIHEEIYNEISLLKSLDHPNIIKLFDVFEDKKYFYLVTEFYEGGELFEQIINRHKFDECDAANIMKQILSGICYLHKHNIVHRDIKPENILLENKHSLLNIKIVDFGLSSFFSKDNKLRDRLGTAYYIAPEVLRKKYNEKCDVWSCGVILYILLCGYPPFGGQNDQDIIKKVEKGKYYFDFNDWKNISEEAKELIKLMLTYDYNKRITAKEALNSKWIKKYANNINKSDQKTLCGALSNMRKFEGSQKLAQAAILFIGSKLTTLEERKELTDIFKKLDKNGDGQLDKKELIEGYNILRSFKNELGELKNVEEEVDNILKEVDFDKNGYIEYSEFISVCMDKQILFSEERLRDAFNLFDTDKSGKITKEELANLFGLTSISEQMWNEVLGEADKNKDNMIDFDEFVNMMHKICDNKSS
# [6] = biological target: Plasmodium falciparum protein kinase 6 (PK6, PF3D7_1337100) (UniProt Q8IDW1); experiment: PfPK6 kinase inhibitors, biochemical, TCAMS library (AID 1159586); details: recombinant PfPK6, Kinase-Glo ATP depletion luminescence
# Chain of Plasmodium falciparum protein kinase 6 (PK6, PF3D7_1337100) (Q8IDW1 1-305): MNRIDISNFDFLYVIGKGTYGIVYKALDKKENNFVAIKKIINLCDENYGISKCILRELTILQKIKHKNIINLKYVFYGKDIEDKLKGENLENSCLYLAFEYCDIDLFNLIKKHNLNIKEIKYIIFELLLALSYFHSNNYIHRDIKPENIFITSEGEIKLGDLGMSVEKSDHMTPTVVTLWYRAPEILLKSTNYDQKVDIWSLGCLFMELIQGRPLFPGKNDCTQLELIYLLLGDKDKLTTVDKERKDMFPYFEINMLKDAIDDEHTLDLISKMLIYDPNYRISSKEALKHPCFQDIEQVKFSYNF
# [7] = biological target: Protein kinase 7 (PK7), Plasmodium falciparum 3D7 (PF3D7_0213400) (UniProt Q7YTF7); experiment: inhibition of Plasmodium PK7 catalytic activity – biochemical, TCAMS antimalarial set, Kinase-Glo luminescence (AID 1159587); details: recombinant PfPK7, Kinase-Glo ATP depletion luminescence
# Chain of Protein kinase 7 (PK7), Plasmodium falciparum 3D7 (PF3D7_0213400) (Q7YTF7 1-343): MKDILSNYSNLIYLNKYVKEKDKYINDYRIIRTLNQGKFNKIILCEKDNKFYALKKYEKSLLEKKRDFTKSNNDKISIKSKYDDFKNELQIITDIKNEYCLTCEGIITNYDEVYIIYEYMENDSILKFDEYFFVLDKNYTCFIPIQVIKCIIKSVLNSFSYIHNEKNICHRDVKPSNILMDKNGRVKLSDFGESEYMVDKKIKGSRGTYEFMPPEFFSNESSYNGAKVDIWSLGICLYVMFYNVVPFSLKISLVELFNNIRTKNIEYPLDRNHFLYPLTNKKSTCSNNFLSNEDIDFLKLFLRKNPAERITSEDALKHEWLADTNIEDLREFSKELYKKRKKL
# [8] = biological target: Calcium-dependent protein kinase 4 (Plasmodium falciparum (isolate 3D7)) (UniProt Q8IBS5); experiment: PfCDPK4 kinase inhibitors, biochemical, TCAMS library (AID 1159588; cut-off not given, nearly all actives have IC50 up to about 0.91 µM); details: recombinant PfCDPK4, Kinase-Glo ATP depletion luminescence
# Chain of Calcium-dependent protein kinase 4 (Plasmodium falciparum (isolate 3D7)) (Q8IBS5 whole entry, looked up): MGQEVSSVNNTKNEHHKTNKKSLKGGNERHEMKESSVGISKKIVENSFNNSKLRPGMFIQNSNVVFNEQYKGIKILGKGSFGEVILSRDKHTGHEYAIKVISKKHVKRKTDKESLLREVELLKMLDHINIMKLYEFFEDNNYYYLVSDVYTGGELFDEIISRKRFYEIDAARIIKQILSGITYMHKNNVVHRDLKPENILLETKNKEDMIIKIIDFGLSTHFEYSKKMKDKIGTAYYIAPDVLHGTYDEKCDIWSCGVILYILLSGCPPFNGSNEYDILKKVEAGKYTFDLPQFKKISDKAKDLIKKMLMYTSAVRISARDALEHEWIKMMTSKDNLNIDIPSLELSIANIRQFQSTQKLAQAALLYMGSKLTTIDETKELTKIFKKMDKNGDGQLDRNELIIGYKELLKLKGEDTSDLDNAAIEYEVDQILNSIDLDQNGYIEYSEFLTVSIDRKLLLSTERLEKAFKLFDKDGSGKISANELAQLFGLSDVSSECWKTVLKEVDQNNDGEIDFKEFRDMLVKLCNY
SMILES,growth inhibition [1],inhibition [2],inhibition [3],growth inhibition [4],outcome [5],outcome [6],outcome [7],outcome [8]
Oc1cccc(C2CCCN(CCc3c[nH]c4ccccc34)C2)c1 (centres undefined),40%,0%,2%,93% (active),inactive,inactive,inactive,inactive
FC(F)(F)c1ccc(NC(=S)N2CCC(CN3CCC(c4c[nH]c5ccccc45)CC3)CC2)cc1,45%,35%,-6%,100% (active),inactive,inactive,inactive,inactive
COc1cccc(/C=C/C(=O)NC2CCC(CN3CCC(c4c[nH]c5ccccc45)CC3)CC2)c1 (centres undefined),26% and 38%,19% and 30%,-1% and 6%,94% (active) and 100% (active),inactive,inactive,inactive,inactive
O=C(Nc1ccc(Oc2ccccc2)cc1)NC1CCC(CN2CCC(c3c[nH]c4ccccc34)CC2)CC1 (centres undefined),97% (active),55% (active),4%,101% (active),inactive,inactive,inactive,inactive
c1ccc2c(NCCCCCCNc3c4ccccc4nc4ccccc34)c3ccccc3nc2c1,80% (active),60% (active),3%,99% (active),inactive,inactive,inactive,inactive
Cc1[nH]c2cc(Cl)ccc2c1C1=CCN(CCCCC2(C)C(=O)Nc3c(F)cccc32)CC1 (centres undefined),74% (active),14%,3%,90% (active),inactive,inactive,inactive,inactive
S=C(NCCc1ccc(Cl)cc1)N1CCC(CN2CCC(c3c[nH]c4ccccc34)CC2)CC1,7%,31%,0%,90% (active),inactive,inactive,inactive,inactive
C=C[C@H]1CN2CC[C@H]1C[C@H]2[C@H](OS(=O)(=O)O)c1ccnc2ccccc12,15%,8%,5%,99% (active),inactive,inactive,inactive,inactive
O=C(/C=C/c1ccc(Cl)cc1Cl)NC1CCC(CN2CCC(c3c[nH]c4ccccc34)CC2)CC1 (centres undefined),79% (active),37%,7%,101% (active),inactive,inactive,inactive,inactive
COc1cccc(C2(C)CCN(CCCCNC(=O)c3ccc(NC(=O)c4ccc(Cl)cc4)cc3)CC2)c1,72% (active),19%,8%,97% (active),inactive,inactive,inactive,inactive
O=C(/C=C/c1ccc(Cl)c(Cl)c1)N1CC[C@H]2C[C@H](N3CCC(c4c[nH]c5ccccc45)CC3)CC[C@@H]2C1,99% (active),31%,0%,100% (active),inactive,inactive,inactive,inactive
Cc1cc2ccc(CNCCc3ccccc3Br)cc2nc1N,48%,-1%,1%,101% (active),inactive,inactive,inactive,inactive
O=C(C=Cc1ccccc1O)N1CCC(CN2CCC(c3c[nH]c4ccccc34)CC2)CC1,43%,27%,-1%,98% (active),inactive,inactive,inactive,inactive
CCCc1cc(O)c2c3c(c(=O)oc2c1)CN(C)CC3,50% (active),12%,0%,98% (active),inactive,inactive,inactive,inactive
CC(=O)Nc1ccc2[nH]cc(C3CCN(CC4CCC(NC(=O)/C=C/c5ccc(Cl)c(Cl)c5)CC4)CC3)c2c1 (centres undefined),99% (active) and 59% (active),18% and 10%,2% and 6%,90% (active) and 100% (active),inactive,inactive,inactive,inactive
CCc1ccc(CN2CCC(CN(C(=O)c3ccccc3)c3ccc(Cl)cc3)CC2)cc1,95% (active),12%,-4%,96% (active),inactive,inactive,inactive,inactive
Cn1nc(-c2ccc(S(=O)(=O)N3CCC(CN4CCC(c5c[nH]c6ccccc56)CC4)CC3)s2)cc1C(F)(F)F,48%,16%,-6%,93% (active),inactive,inactive,inactive,inactive
NCc1cccc(-c2cccc(CN(C(=O)Nc3ccccc3)C3CCN(Cc4ccccc4)CC3)c2)c1,8%,3%,-2%,99% (active),inactive,inactive,inactive,inactive

# From PubChem BioAssay
